Assay results: PubChem BioAssay (NCATS)
Unmarked numbers belong to inactive results. Active and inactive are the calls of the source. Calls follow the shape of the dose curve; as a rule, active = well fitted inhibition curve with a large enough effect; inconclusive = small, poorly fitted or top-dose-only effect; inactive = flat fitted curve, though single readings scatter. *1 amine or outer side, *2 acyl side, *3 side chain or, on linkers, in order; H or OH if unused. Where a SMILES comes first, the peptide text is derived from it. [ ]: non-standard residue; d: D form. X5 = CC(CC(O[*:1])C(=O)[*:2])C(=O)O; NMeV = CN[CH](C(=O)O)C(C)C; NMeA = CN[CH](C)C(=O)O; βAla = NCCC(=O)O

Each molecule was assayed against Luciferin 4-monooxygenase (Photinus pyralis) (UniProt P08659) (assay: Primary firefly luciferase (FLuc) qHTS assay for identification of artifact compounds. (AID 1845220; also: nearly all actives have a fitted effect of over 60% in size)). Conditions: purified firefly luciferase, luminescence, 5 min; series mostly up to 54.1 µM; activity change, negative = inhibition: at the top concentration.
From the text: PI: Alexander Tropsha Ph.D.
UNC Eshelman School of Pharmacy
University of North Carolina, Chapel Hill, North Carolina
Hits from high-throughput screening (HTS) of chemical libraries are often false positives due to their interference with the assay detection technology. In response to this problem, we generated the largest publicly available library of chemical liabilities and developed a free webtool to predict HTS artifacts, both of which are described herein. More specifically, we generated, curated, and integrated HTS datasets for thiol reactivity, redox activity, and luciferase (firefly and nano) activity. Using these curated datasets, we developed and validated several Quantitative Structure-Interference Relationship (QSIR) models to predict nuisance behavior. […] These models were employed for virtual profiling of the National Center for Advancing Translational Science's (NCATS) in-house library, and 256 compounds for each assay were selected for the experimental validation of nuisance behavior. The BA for these external predictions ranged from 58 to 78% for compounds within the applicability domains of the models. […] The models developed in this study, along with aggregation models previously developed by our group (SCAM Detective) were implemented in "Liability Predictor," an online tool which may be used as part of chemical library design or for triaging HTS hits. Both the models and the curated datasets are publicly available at https://liability.mml.unc.edu/.
SEQUENCE No. (e.g., 1, 2, 3, etc.); […] (e.g., Cells, Incubation, Reagent, etc.); VALUE; DESCRIPTION.
1; Reagent; 3 uL; Luciferase substrate mixture.
2; Compounds and control; 16 nL; Kalypsis pin tool (Wako USA) equipped with a 1536-well pin head.
4; Reagent; 1 uL; Luciferase enzyme.
6; Detection; Luminescence, ViewLux microplate reader.
NOTES (numbers refer to Sequence numbers above)
1. 3 uL of luciferase substrate mixture containing D-luciferin and ATP (final concentrations of 10 uM and 10 uM, respectively) in assay buffer (10 mM Mg-acetate, 0.01% Tween-20, 0.05% bovine serum albumin, 50 mM Tris acetate, pH 7.6) was dispensed into all wells of a 1536-well assay plate (solid-bottom white plate; Greiner Bio One, Monroe, NC).
2. A Wako Pin-tool (Wako Automation, Richmond, VA) was used to transfer 16 nL of compounds (consisting of 7-plates in qHTS format, final concentration range 18.3 nM to 114 uM) or control PTC124 (final concentration range 1.22 nM to 40 uM).
3. 15 min. incubation at room temperature protected from light.
4. 1 uL of luciferase enzyme (final concentration 10 nM, Photinus pyralis luciferase) or buffer was dispensed for a final assay volume of 4 uL.
5. Plates were centrifuged (121xg, 15 seconds) and incubated for 5 minutes.
6. Samples were read for luminescence on a ViewLux CCD imager (PerkinElmer). Data were normalized to no-enzyme (0% activity) and no-inhibitor (DMSO; 100%) controls and the resulting percent inhibition data were fitted to a 4-parameter Hill equation using NCATS in-house software.

SMILES	activity change, negative = inhibition	outcome
CCCCN1[C@@H]2CC[C@H]1CC(OC(c1ccc(F)cc1)c1ccc(F)cc1)C2 (stereo not given in full)	4.15%	
C=C1[C@@]23C(=O)O[C@H](C)[C@]24O[C@@]2(C(=C)[C@]5(C=CC(=O)OC5(C)C)CC[C@]32C)[C@H](O)[C@@]1(C)OC4=O	-11.7% [at 25.7 µM]	
C=C(CO)[C@@]12O[C@@H]1[C@@]1(C)C(=CC2=O)CC[C@@H](O)[C@@H]1C	1.48%	
C/C=C(\C)C(O)C(C)/C=C(C)/C=C/C/C(C)=C/Cc1nc(OC)c(OC)c(O[C@@H]2O[C@@H](C)[C@H](O)[C@@H](O)[C@H]2O)c1C (stereo not given in full)	1.54% [at 25.7 µM]	
CN1C(=O)[C@@H](Cc2c[nH]c3ccccc23)N=C(c2ccccc2F)c2ccccc21		inactive
C[C@]12CC[C@H](O)CC1=CC[C@@H]1C2CC[C@]2(C)[C@@H](C3=CC(=O)OC3)CC[C@]12O (stereo not given in full)	-4.85%	
C/C=C(\C)C(=O)OC1CC2C(CC=C3CC(OC4CC(OC)C(OC5CC(OC)C(OC6CC(OC)C(OC7CC(OC)C(O)C(C)O7)C(C)O6)C(C)O5)C(C)O4)CCC32C)C2(O)CCC(C(C)=O)C12C (stereo not given)	3.09% [at 11.6 µM]	
CCC(C)C1NC(=O)C2CCCN2C(=O)C(CC(C)C(=O)O)OC(=O)CCNC(=O)C(C)N(C)C(=O)C(C(C)C)N(C)C1=O (stereo not given) (cyclo([X5]PI[NMeV][NMeA][βAla]); configuration not given here)	3.28% [at 25.7 µM]	
CC[C@H](C)[C@H](NC(=O)[C@H]1CCCCN1C)C(=O)N(COC(=O)CC(C)C)[C@H](C[C@@H](OC(C)=O)c1nc(C(=O)N[C@@H](Cc2ccc(O)cc2)C[C@H](C)C(=O)O)cs1)C(C)C	-4.53% [at 1.03 µM]	
COC1CCCC(C)OC(=O)Cc2cc(O)cc(O)c2C(=O)C1 (stereo not given)	0.373%	
C#C[C@]1(O)CC[C@H]2[C@@H]3CC[C@H]4Cc5nc6nc7ccccc7n6cc5C[C@]4(C)[C@H]3CC[C@@]21C	0.536%	
O=C(C[C@@H]1NCCC[C@H]1O)Cn1cnc2ccccc2c1=O		inactive
COC1CC(OC2CCC3(C=O)C(CCC4C3CCC3(C)C(C5=CC(=O)OC5)CCC43O)C2)OC(C)C1O (stereo not given)		inactive [at 25.7 µM]
CN1C2CCC1CC(OC(=O)N1Cc3ccccc3NC1=O)C2 (stereo not given)	2.23%	
C[N@@+]1(CC2CC2)CC[C@]23c4c5ccc(O)c4O[C@H]2C(=O)CC[C@@]3(O)[C@H]1C5	0.939%	
CO[C@@H]1[C@@H](O)[C@@H](O[C@H]2CC[C@]3(C=O)C4CC[C@]5(C)[C@@H](C6=CC(=O)OC6)CC[C@]5(O)[C@@H]4CC[C@H]3C2)O[C@@H](C)[C@H]1O[C@@H]1O[C@H](CO[C@@H]2O[C@H](CO)[C@@H](O)[C@H](O)[C@H]2O)[C@@H](O)[C@H](O)[C@H]1O (stereo not given in full)	-6.08% [at 11.6 µM]	
C[C@]12CC[C@H](O[C@@H]3O[C@H](CO)[C@@H](O)[C@H](O)[C@H]3O[C@@H]3O[C@H](CO)[C@@H](O)[C@H](O)[C@H]3O)CC1=CC[C@@H]1[C@@H]2CC[C@]2(C)[C@@H](C3=CC(=O)OC3)CC[C@]12O		inactive [at 25.7 µM]
Cc1sc2c(c1C)C(c1ccc(Cl)cc1)=N[C@@H](CC(N)=O)c1nnc(C)n1-2	-0.767%	
CO[C@@H]1C[C@H](O[C@H]2CC[C@@]3(C)C(CCC4C3CC[C@]3(C)[C@@H](C5=CC(=O)OC5)[C@@H](OC(C)=O)CC43O)C2)O[C@H](C)[C@@H]1O[C@H]1O[C@H](CO[C@@H]2O[C@H](CO)[C@@H](O)[C@H](O)[C@H]2O)[C@@H](O)[C@H](O)[C@H]1O (stereo not given in full)	-3.37% [at 11.6 µM]	
CC1=C[C@H]2O[C@@H]3[C@H](O)[C@@H](O)[C@](C)([C@@]2(CO)C[C@@H]1O)[C@]31CO1	0.574%	

SMILES	activity change, negative = inhibition	outcome
C[C@@H]1CCC/C=C/[C@H]2C[C@@H](O)C[C@@H]2[C@@H](O)/C=C/C(=O)O1		inactive
COC(=O)C12C(=O)C(C)(O)C(=O)C1(C)C(C)=CC1C34CCC(OC3=O)C(C)(C)C4CCC12C (stereo not given)	-15.7% [at 25.7 µM]	
Cc1sc2c(c1C)C(c1ccc(Cl)cc1)=NC(CC(=O)Nc1ccc(O)cc1)c1nnc(C)n1-2 (stereo not given)		inactive
CC(C)=CCC[C@]1(C)C=Cc2c(O)c3c(c(CC=C(C)C)c2O1)O[C@]12C(=C[C@@H]4CC1C(C)(C)O[C@@]2(C/C=C(/C)C(=O)O)C4=O)C3=O	-0.987%	
CN(C)c1cc2c(cc1Sc1nc3c(N)nccc3n1CCNCC(C)(C)C)OCO2	1.34%	
CCCCCCC1C(=O)O[C@H](C)[C@H](NC(=O)c2cccc(NC=O)c2O)C(=O)O[C@@H](C)[C@@H]1OC(=O)CC(C)C (stereo not given in full)	4.87%	
Cc1ccc(-n2nccn2)c(C(=O)N2CCN(c3nc4cc(Cl)ccc4o3)CCC2C)c1 (stereo not given)		inactive
COc1ccc(C(C)(C)C)cc1CN[C@H]1C2CCN(CC2)[C@H]1C(c1ccccc1)c1ccccc1	-15.8%	
CO[C@H]1C[C@H](O[C@H]2CC[C@@]3(C)C(=CCC4C3CC[C@]3(C)[C@@H](C5=CC(=O)OC5)CC[C@]43O)C2)O[C@@H](C)[C@@H]1O[C@@H]1O[C@H](CO[C@@H]2O[C@H](CO)[C@@H](O)[C@H](O)[C@H]2O)[C@@H](O)[C@H](O)[C@H]1O (stereo not given in full)	0.797% [at 11.6 µM]	
CO[C@H]1C[C@H](O[C@H]2CC[C@]3(CO)[C@H]4CC[C@]5(C)[C@@H](C6=CC(=O)OC6)CC[C@]5(O)[C@@H]4CC[C@]3(O)C2)O[C@H](C)[C@H]1O	-14.4% [at 25.7 µM]	
Cc1sc2c(c1C)C(c1ccc(Cl)cc1)=N[C@@H](CC(=O)Nc1ccc(O)cc1)c1nnc(C)n1-2		inactive [at 11.6 µM]
CCOC(=O)c1ccc(-c2ccc(OC(=O)N(C)Cc3cccc(-c4ccncc4)c3)cc2)cc1	-12%	
CN1C(=O)C(Cc2ccc3ccccc3c2)N=C(c2ccc(O)cc2)c2cc(Cl)ccc21 (stereo not given)		inactive
CCCN(CCC)[C@@H]1CCc2ccc3[nH]c(C#N)cc3c2C1	0.812%	
COC1CC(O[C@H]2CC[C@]3(C)C4CC[C@]5(C)[C@@H](C6=CC(=O)OC6)[C@@H](OC(C)=O)C[C@]5(O)C4CC[C@@H]3C2)OC(C)C1O[C@@H]1O[C@H](CO)[C@@H](O)[C@H](O)[C@H]1O (stereo not given in full)	3.87% [at 25.7 µM]	
C[C@H](CCC(=O)O)C[C@H](C)C[C@H](C)C(=O)/C=C(\O)[C@H](C)C[C@H](C)C/C=C/[C@@H](C)[C@@H](O)[C@@H](C)[C@@H](O)C[C@@H]1CC[C@@](C)([C@H]2CC[C@@](C)([C@@H](C)O)O2)O1	0.749% [at 25.7 µM]	
CN1CCC2=C(C1)c1ccccc1Cc1ccccc12	2.93%	
C[C@@H]1C[C@@H](O)[C@]2(O)O[C@@H]3C[C@@]4(C=O)C(CC[C@@H]5C4CC[C@]4(C)[C@@H](C6=CC(=O)OC6)CC[C@]54O)C[C@H]3O[C@@H]2O1 (stereo not given in full)		inactive [at 25.7 µM]
CC(=O)C1CCC2C3CCC4C[C@@H](O)CCC4(C)C3CCC12C (stereo not given in full)	-1.12%	
O=C(N1CCCCC1Cc1ccccc1)n1cc(-c2ccc(-c3ccccc3)cc2)nn1 (stereo not given)	4.05%	
